# According to PubChem BioAssay AID743326 (National Center for Advancing Translational Sciences (NCATS), 2014):
# A number with no mark means an inactive call. Activity calls are given as the source filed them. Calls come from the whole dose curve. Square brackets hold non-standard residues; d marks the D form. Peptide text beside a SMILES is read from it. Orn = NCCC[C@H](N)C(=O)O
# Experiment: qHTS profiling of Chloroquine Analogs as inhibitors of Plasmodium falciparum (DD2) proliferation
# Settings: Potency: Plasmodium falciparum Dd2 proliferation inhibition; series mostly up to 28.7 µM; activity change, negative = inhibition: at the top concentration
# Excerpt: Plasmodium falciparum is a virulent malarial parasite that kills 1-2 million people worldwide each year. Transmitted by mosquitoes, the sporozoite form of the parasite enters the blood stream to infect hepatocytes, where they become merozoites that infect red blood cells (erythrocytes). Within erythrocytes, merozoites begin a […] cycle of growth and division, after which the parasite is released to infect new red blood cells. Gametocytes, which form within erythrocytes as well, circulate in the bloodstream and are ingested by the mosquito, thereby completing the life cycle. To profile malarial isolates for differential chemical responses and to identify inhibitors of malarial growth, an assay that measures P. falciparum growth and replication within erythrocytes was employed. This assay uses a DNA binding fluorescent dye (SYBR Green) to detect parasite DNA following cell lysis. Because mature erythrocytes lack DNA, only Plasmodium-derived DNA is detected.
# The SYBR Green viability assay was adapted from a method described previously (Plouffe et al., 2008). For screening 3 ul culture medium was dispensed into 1536 well black clear bottom plates (Aurora Biotechnologies) using a Multidrop Combi (Thermo Fisher Scientific Inc.), 23 nL compounds in DMSO were added by a pin tool (Kalypsys), and 5 ul of erythrocytes infected with P. falciparum (0.3% parasitemia, 2.5% hematocrit final concentration) were added. The plates were incubated at 37 C in a humidified incubator in 5% CO2 for 72 h, and 2 ul lysis buffer (20 mM Tris HCl, 10 mM EDTA, 0.16% saponin, 1.6% triton X, 10X SYBR Green I supplied as 10,000X […] by Invitrogen) was added to each well. The plates were mixed for 25 sec with gentle shaking and incubated overnight at room temperature in the dark. The following morning, fluorescence intensity at 485(14) nm excitation and 535(25) nm emission wavelengths was measured on an EnVision (Perkin Elmer) plate reader. Plate reads were normalized relative to the control inhibitor (0.29 uM artemisinin) and vehicle (DMSO) wells present on each plate and then corrected by an algorithm using vehicle-only control plates at the beginning and end of the compound plate stack.
SMILES,"activity change, negative = inhibition",Potency
Cn1cncc1[C@@](N)(c1ccc(Cl)cc1)c1ccc2c(c1)c(-c1cccc(Cl)c1)cc(=O)n2C,193%,–
O=C(C[C@@H]1NCCC[C@@H]1O)Cn1cnc2ccccc2c1=O,-101%,–
Cc1cccc(C)c1OCC(N)C(C)C (configuration not stated),–,5.95 µM (active)
Clc1ccc(COC(Cn2ccnc2)c2ccc(Cl)cc2Cl)c(Cl)c1 (configuration not stated),-98.7% [at 14.2 µM],–
CNCCC(Oc1ccccc1OC)c1ccccc1 (configuration not stated),-94%,–
O=C(O)c1cn(C2CC2)c2cc(N3CCNCC3)c(F)cc2c1=O,-13.3%,–
CCN(CC)CCOc1ccc2c(=O)c3ccc(Cl)cc3n(CCN(CC)CC)c2c1,–,1.33 µM (active)
CSc1cccc(NC(=O)CC[C@H]2O[C@@H]3O[C@]4(C)CC[C@H]5[C@H](C)CC[C@@H]([C@@H]2C)[C@@]35OO4)c1,–,0.0266 µM (active)
CN1CC[C@H](CN2c3ccccc3Sc3ccccc32)C1,-70.9%,–
O=C1C(=O)c2ccccc2C(O)=C1C1CCC(c2ccc(Cl)cc2)CC1 (configuration not stated),-99.4%,–
C[C@@H]1CCC2[C@@H](C)[C@@H](O)O[C@@H]3O[C@@]4(C)CC[C@@H]1[C@@]23OO4 (some centres not stated),-102%,–
C[C@H]1c2cccc(O)c2C(O)=C2C(=O)[C@]3(O)C(O)=C(C(N)=O)C(=O)[C@@H](N(C)C)[C@@H]3[C@@H](O)[C@@H]21,-96.4%,–
COCC(=O)O[C@]1(CCN(C)CCCc2nc3ccccc3[nH]2)CCc2cc(F)ccc2[C@@H]1C(C)C,-101%,–
CC(C)(C)c1cc(O)c(CN)c(C(C)(C)C)c1,180%,–
Cc1oncc1C(=O)Nc1ccc(C(F)(F)F)cc1,-19.1%,–
NC(=NCc1ccccc1)NC(=O)c1nc(Cl)c(N)nc1N,-94.1%,–
C=CCON=C(C[C@H]1O[C@@H]2O[C@]3(C)CC[C@@H]4[C@H](C)CC[C@@H]([C@H]1C)[C@@]24OO3)[C@H]1O[C@@H]2O[C@]3(C)CC[C@H]4[C@H](C)CC[C@@H]([C@@H]1C)[C@@]24OO3,197%,–
Cc1nc2c(C#N)cccc2n1-c1ccc(C(=O)NC2CC2)s1,179%,–
COc1cc(NC(C)CCCN)c2ncccc2c1 (configuration not stated),193% [at 14.2 µM],–

SMILES,"activity change, negative = inhibition",Potency
CCCCN(CCCC)CC(O)c1cc(Cl)cc2c1-c1ccc(Cl)cc1C2=Cc1ccc(Cl)cc1 (configuration not stated),164%,–
C#C[C@]1(O)CC[C@@H]2[C@H]3CCC4=CC(=O)CC[C@H]4[C@H]3C(=C)C[C@@]21CC,-96.6%,–
COc1cccc(CCc2ccccc2OCC(CN(C)C)OC(=O)CCC(=O)O)c1 (configuration not stated),–,0.943 µM (active)
C[C@@H]1[C@@H](CC(C[C@H]2O[C@@H]3O[C@]4(C)CC[C@@H]5[C@H](C)CC[C@@H]([C@H]2C)[C@@]35OO4)C[S+](=O)([O-])c2ccc(COC(=O)N(C)C)cc2)O[C@@H]2O[C@]3(C)CC[C@H]4[C@H](C)CC[C@@H]1[C@@]24OO3 (some centres not stated),-102%,–
COc1cc2c(cc1C(F)(F)F)N(C(=O)Nc1cc(F)cc(-c3cccnc3)c1)CC2,177%,–
CC(=O)N(O)CCCP(=O)(O)O,-91.8%,–
CC(C)C[C@@H]1NC(=O)[C@H](CCCN)NC(=O)[C@H](C(C)C)NC(=O)[C@@H]2CCCN2C(=O)[C@@H](Cc2ccccc2)NC(=O)[C@H](CC(C)C)NC(=O)[C@H](CCCN)NC(=O)[C@H](C(C)C)NC(=O)[C@@H]2CCCN2C(=O)[C@@H](Cc2ccccc2)NC1=O (cyclo(V[Orn]L[dF]PV[Orn]L[dF]P)),–,0.0007 µM (active)
O[C@H](c1cc(C(F)(F)F)nc2c(C(F)(F)F)cccc12)[C@H]1CCCCN1,192% [at 14.2 µM],–
CN(C)c1ccc2nc3ccc(=[N+](C)C)cc-3sc2c1,–,0.0069 µM (active)
C=CC(C)=C[C@@]1(C)SC(=O)C(C)=C1O,0.0824%,–
CCN(CC)CCOCCOC(=O)C(CC)(CC)c1ccccc1,-57.6%,–
CN(C)CCOC(c1ccccc1)c1ccccc1,–,1.5 µM (active)
Oc1cc(Cl)ccc1Oc1ccc(Cl)cc1Cl,–,3.35 µM (active)
CNC(=O)c1cc(Oc2ccc(NC(=O)Nc3ccc(Cl)c(C(F)(F)F)c3)cc2)ccn1,183%,–
C/C(=C\c1csc(C)n1)[C@@H]1C[C@@H]2O[C@]2(C)CCC[C@H](C)[C@H](O)[C@@H](C)C(=O)C(C)(C)[C@@H](O)CC(=O)O1,24.3%,–
C[C@H]1[C@@H](OC(=O)CCC(=O)O)O[C@@H]2OC3(C)CC[C@H]4[C@H](C)CC[C@@H]1[C@@]24OO3,-102%,–
CCc1nc(N)nc(N)c1-c1ccc(Cl)cc1,-2.13%,–
CCCC[C@@H]1C[C@@H](C(=O)NC([C@H](C)Cl)[C@H]2O[C@H](S)[C@H](O)[C@@H](O)[C@@H]2O)N(C)C1 (some centres not stated),-73.3%,–
